The campaign covered roughly 5,500 compounds. About 2,000 (36%) were called active. Not shown: some 18% with an inconclusive outcome. No stated cut-off is given here; in the data, active means normalized growth mostly below about 0.91 (no sharp cut-off); inconclusive means no clear call, values can overlap the other calls; inactive means mostly above about 0.92. The list shows a part of the results.
Assay: chemical genetic growth profiling, strain panel (AID 1159580);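 further: tested at 20 µM; growth read once vehicle control cultures reached saturation at 30 °C; 1 = growth at the plate median or of vehicle wells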
Conditions: S. cerevisiae deletion strains, growth OD

Measured: normalized growth

COC(=O)C1C(O)CCC2CN3CCc4c([nH]c5ccccc45)C3CC21 (centres undefined)
inactive: locus YAL040C, strain CLN3, stronger effect = lower value 0.997 | locus YCL061C, strain MRC1 (second series), stronger effect = lower value 1.01 | locus YDR363W, strain ESC2, stronger effect = lower value 1 | locus YER002W, strain NOP16, stronger effect = lower value 1.01 | locus YGR078C, strain PAC10, stronger effect = lower value 1.01 | locus YGR229C, strain SMI1, stronger effect = lower value 1.04 | locus YMR307W, strain GAS1, stronger effect = lower value 1.01 | locus YNL153C, strain GIM3, stronger effect = lower value 0.981 | locus YNL175C, strain NOP13, stronger effect = lower value 1.02 | locus YNL197C, strain WHI3, stronger effect = lower value 0.995 | locus YNL224C, strain SQS1, stronger effect = lower value 1 | locus YNL322C, strain KRE1, stronger effect = lower value 1.03 | locus YOR083W, strain WHI5 (second series), stronger effect = lower value 1 | locus YPL241C, strain CIN2, stronger effect = lower value 1.01
